Laboratory results reported in PubChem BioAssay (NCATS).
“And” between values parts separate entries of the source, which are not always exact repeats. Identical values can stand only once. A number with no mark means an inactive call. Inconclusive results are not listed. Where a call stands in place of a potency, no number is given. The source made the active and inactive calls. Unless noted, calls come from the whole dose curve; as a rule, active = well fitted curve in the direction sought with a large enough effect; inconclusive = small, poorly fitted or top-dose-only effect, or another doubt; inactive = no such curve, though single readings can be large; an effect the other way counts as inactive or inconclusive.

Legend:
SKOV3 = experiment: Primary qHTS to identify gynecologic anti-cancer compounds using libraries of approved drugs and bioactive compounds (AID 1345084); conditions: Gynecologic cancer cell panel viability, ATPlite luminescence, 48 h; series mostly up to 57.5 µM; note: nearly all actives have a fitted effect of over 55% in size; note: potency is the fitted concentration of half-maximal effect
Outline: (§1)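 Cell viability after 48 h drug treatment, ATPlite luminescence readout; five doses.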

Tov-21-G = experiment: as above; conditions: Gynecologic cancer cell panel viability, ATPlite luminescence, 48 h; series mostly up to 57.5 µM
Outline: as §1

Tov112D = experiment: as above; conditions: Gynecologic cancer cell panel viability, ATPlite luminescence, 48 h; series mostly up to 57.5 µM
Outline: as §1

[1] = Drug repurposing screens with cells derived from glioblastoma tumor samples (AID 1345199); conditions: GBM patient neurospheres viability, ATP luminescence, 48 h; for Potency: tumour line A; note: potency is the fitted concentration of half-maximal effect; for all read-outs here: nearly all actives have a fitted effect of over 40% in size
Outline: (§2)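 Primary testing used CD133+ neurospheres from four GBM patients, seven concentrations, 48 h exposure and ATP-based viability; confirmation added three slower-growing patient lines.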

astro = experiment: as above; conditions: viability, ATP luminescence, 48 h; series mostly up to 45.9 µM
Outline: as §2

[2] = molecular target: Nuclear receptor subfamily 1 group I member 2 (Rattus norvegicus) (UniProt Q9R1A7); experiment: qHTS assay for small molecule activators of the rat pregnane X receptor (rPXR) signaling pathway (AID 651751; call rule not given here); conditions: rPXR reporter cells, luciferase (One-Glo), 24 h
[3] = qHTS assay for small molecule activators of the human pregnane X receptor (PXR) signaling pathway (AID 720659; call rule not given here)
[4] = at 45.9 µM (top of the series), tumour line B
[5] = at 45.9 µM (top of the series), tumour line D
[6] = at 46.1 µM (top of the series), tumour line C

Sequence of Nuclear receptor subfamily 1 group I member 2 (Rattus norvegicus) (Q9R1A7 whole entry, looked up): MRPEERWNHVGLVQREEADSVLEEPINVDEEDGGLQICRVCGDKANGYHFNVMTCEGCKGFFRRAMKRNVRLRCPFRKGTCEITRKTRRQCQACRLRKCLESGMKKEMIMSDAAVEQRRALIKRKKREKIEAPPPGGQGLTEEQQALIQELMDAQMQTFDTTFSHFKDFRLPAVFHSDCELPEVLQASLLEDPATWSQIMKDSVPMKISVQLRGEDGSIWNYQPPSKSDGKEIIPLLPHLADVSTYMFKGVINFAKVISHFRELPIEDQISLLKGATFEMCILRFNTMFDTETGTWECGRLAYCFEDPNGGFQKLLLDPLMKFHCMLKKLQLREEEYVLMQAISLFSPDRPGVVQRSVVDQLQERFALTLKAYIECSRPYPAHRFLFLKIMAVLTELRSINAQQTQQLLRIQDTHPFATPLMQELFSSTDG

## CCOC(=O)[C@H](CCc1ccccc1)N[C@@H](C)C(=O)N1[C@H](C(=O)O)C[C@@H]2CCC[C@@H]21
SKOV3
  Potency: inactive
Tov-21-G
  Potency: inactive
Tov112D
  Potency: inactive
[1]; [4]
  activity, negative = cell killing: -17.1%
[1]; [5]
  activity, negative = cell killing: 6.01%
[1]; [6]
  activity, negative = cell killing: -13.2%
astro
  Potency: inactive

## CCOC(=O)Nc1ccc2c(c1)N(C(=O)CCN1CCOCC1)c1ccccc1S2
SKOV3
  Potency: inactive
Tov-21-G
  Potency: inactive
Tov112D
  Potency: inactive
[1]; at 20 µM (top of the series), tumour line C
  activity, negative = cell killing: -16.1%
[1]; at 21.2 µM (top of the series), tumour line B
  activity, negative = cell killing: -11.1%
[1]; at 21.2 µM (top of the series), tumour line D
  activity, negative = cell killing: -19.6%
astro
  Potency: inactive

## NS(=O)(=O)Cc1noc2ccccc12
SKOV3
  Potency: inactive
Tov-21-G
  Potency: inactive
Tov112D
  Potency: inactive
[1]; [4]
  activity, negative = cell killing: -12.5%
[1]; [5]
  activity, negative = cell killing: -13.1%
[1]; [6]
  activity, negative = cell killing: 1.44%
astro
  Potency: inactive

## COc1ccc(S(=O)(=O)N2c3ccc(Cl)cc3[C@@](O)(c3ccccc3Cl)[C@H]2C(=O)N2CCC[C@@H]2C(N)=O)cc1OC
SKOV3
  Potency: inactive
Tov-21-G
  Potency: inactive
Tov112D
  Potency: inactive
[1]; [4]
  activity, negative = cell killing: -16.9%
[1]; [5]
  activity, negative = cell killing: -6.65%
[1]; [6]
  activity, negative = cell killing: -27%
astro
  Potency: inactive

## CCCCCCCCCCCCCC[N+](C)(C)Cc1ccccc1
SKOV3
  Potency: 22.4 µM (active)
Tov-21-G
  Potency: 20 µM (active)
Tov112D
  Potency: 14.1 µM (active)
astro
  Potency: 12.6 µM (active)

## CCCCCCCCOc1ccc(C(=O)c2ccccc2)c(O)c1
SKOV3
  Potency: inactive
Tov-21-G
  Potency: inactive
Tov112D
  Potency: inactive
[1]; [4]
  activity, negative = cell killing: -18.7%
[1]; [5]
  activity, negative = cell killing: -9.16%
[1]; [6]
  activity, negative = cell killing: -24.6%
astro
  Potency: inactive
[2]
  max response: -1.61%
[3]
  outcome: inactive

## CC1(C)OC[C@@H]2O[C@@]3(C(=O)O)OC(C)(C)O[C@H]3[C@@H]2O1
SKOV3
  Potency: inactive
Tov-21-G
  Potency: inactive
Tov112D
  Potency: inactive
[1]; [4]
  activity, negative = cell killing: 2.23%
[1]; [5]
  activity, negative = cell killing: 2.89%
[1]; [6]
  activity, negative = cell killing: -11.9%
astro
  Potency: inactive
[2]
  max response: 0.338%
[3]
  outcome: inactive

## CCCCOC(=O)CC(CC(=O)OCCCC)(OC(C)=O)C(=O)OCCCC
SKOV3
  Potency: inactive
Tov-21-G
  Potency: inactive
Tov112D
  Potency: inactive
[1]; [4]
  activity, negative = cell killing: -5.84%
[1]; [5]
  activity, negative = cell killing: -7.23%
[1]; [6]
  activity, negative = cell killing: -12.4%
astro
  Potency: inactive
[2]
  max response: 12%

## COc1ccc(C(=O)c2ccccc2)c(O)c1
SKOV3
  Potency: inactive
Tov-21-G
  Potency: inactive
Tov112D
  Potency: inactive
[1]; [4]
  activity, negative = cell killing: 1.18%
[1]; [5]
  activity, negative = cell killing: -2.35%
[1]; [6]
  activity, negative = cell killing: -6.38%
astro
  Potency: inactive
[2]
  max response: 7.56% and 2.38%

## CN(C)C(=O)Nc1ccc(Cl)c(Cl)c1
SKOV3
  Potency: inactive
Tov-21-G
  Potency: inactive
Tov112D
  Potency: inactive
[1]; [4]
  activity, negative = cell killing: -10.4%
[1]; [5]
  activity, negative = cell killing: -7.69%
[1]; [6]
  activity, negative = cell killing: -10.1%
astro
  Potency: inactive
[2]
  max response: 5.92%
[3]
  outcome: inactive

## CCCCC(CC)COC(=O)c1ccc(N(C)C)cc1 (configuration not stated)
SKOV3
  Potency: inactive
Tov-21-G
  Potency: inactive
Tov112D
  Potency: inactive
[1]; [4]
  activity, negative = cell killing: -7.11%
[1]; [5]
  activity, negative = cell killing: -11.8%
[1]; [6]
  activity, negative = cell killing: -2.69%
astro
  Potency: inactive
[2]
  max response: 5.66% and 6.49%

## COc1cc(C(=O)N2CCCCCCC2)cc(OC)c1OC
SKOV3
  Potency: inactive
Tov-21-G
  Potency: inactive
Tov112D
  Potency: inactive
[1]; [4]
  activity, negative = cell killing: -16.1%
[1]; [5]
  activity, negative = cell killing: -20.1%
astro
  Potency: inactive

## Cc1cc2c(OCC(CNC(C)(C)C)OC(=O)c3ccccc3)cccc2[nH]1 (configuration not stated)
SKOV3
  Potency: inactive
Tov-21-G
  Potency: inactive
Tov112D
  Potency: inactive
[1]; [4]
  activity, negative = cell killing: -19.3%
[1]; [5]
  activity, negative = cell killing: -5.62%
[1]; [6]
  activity, negative = cell killing: -10.8%
astro
  Potency: inactive

## COc1cc([C@H]2Oc3cc([C@H]4Oc5cc(O)cc(O)c5C(=O)[C@@H]4O)ccc3O[C@@H]2CO)ccc1O
SKOV3
  Potency: inactive
Tov-21-G
  Potency: inactive
Tov112D
  Potency: inactive
[1]; [4]
  activity, negative = cell killing: -0.835%
[1]; [5]
  activity, negative = cell killing: -13.1%
[1]; [6]
  activity, negative = cell killing: -7.07%
[3]
  outcome: inactive

## C[C@]12CCC(=O)C=C1C=C[C@@H]1[C@@H]2CC[C@@]2(C)[C@H]1CC[C@@]21CCC(=O)O1
SKOV3
  Potency: inactive
Tov-21-G
  Potency: inactive
Tov112D
  Potency: inactive
[1]; [4]
  activity, negative = cell killing: -20%
astro
  Potency: inactive

## CCCCCCCCCCC[C@@H](C[C@@H]1OC(=O)[C@H]1CCCCCC)OC(=O)[C@H](CC(C)C)NC=O
SKOV3
  Potency: inactive
Tov-21-G
  Potency: inactive
Tov112D
  Potency: inactive
[1]; [5]
  activity, negative = cell killing: -23%
[1]
  Potency: 10 µM (active)
astro
  Potency: 22.4 µM (active)

## O=C(NCCc1c[nH]c2ccccc12)c1cccnc1
SKOV3
  Potency: inactive
Tov-21-G
  Potency: inactive
Tov112D
  Potency: inactive
[1]; [4]
  activity, negative = cell killing: -17.4%
astro
  Potency: inactive

## CC(C)Nc1cccnc1N1CCN(C(=O)c2cc3cc(NS(C)(=O)=O)ccc3[nH]2)CC1
SKOV3
  Potency: inactive
Tov-21-G
  Potency: inactive
Tov112D
  Potency: inactive
[1]; [4]
  activity, negative = cell killing: -14.1%
[1]; [5]
  activity, negative = cell killing: 0.603%
astro
  Potency: inactive

## CC(C)=CCOc1ccc(/C=C/C(=O)c2ccc(OCC=C(C)C)cc2OCC(=O)O)cc1
SKOV3
  Potency: inactive
Tov-21-G
  Potency: inactive
Tov112D
  Potency: inactive
[1]; [4]
  activity, negative = cell killing: 16%
[1]; [5]
  activity, negative = cell killing: -25.2%
[1]; [6]
  activity, negative = cell killing: -4.09%
astro
  Potency: 31.6 µM (active)

## CCCCCCCC/C=C\CCCCCCCCN
SKOV3
  Potency: inactive
Tov-21-G
  Potency: inactive
Tov112D
  Potency: inactive
[1]; [4]
  activity, negative = cell killing: -5.85%
[1]; [5]
  activity, negative = cell killing: -1.47%
[1]; [6]
  activity, negative = cell killing: -19.7%
astro
  Potency: inactive
[2]
  max response: 3.35%
[3]
  outcome: inactive

## CCC(C(=O)OCCOCCN(CC)CC)c1ccccc1 (configuration not stated)
SKOV3
  Potency: inactive
Tov-21-G
  Potency: inactive
Tov112D
  Potency: inactive
[1]; [6]
  activity, negative = cell killing: -29.9%
[1]
  Potency: 14.1 µM (active)
astro
  Potency: inactive
